gsp agonist: agonists of gsp mutant (McCune-Albright syndrome) | gsp mutant cells, cAMP HTRF, 30 min | 340,000 compounds, 0.13% hits | Potency, µM (titrated, usually from 76.9 µM), inactives show at the top dose activation (cAMP increase), usual class: activators; active = well fitted activation curve with a large enough effect; inconclusive = small, poorly fitted or top-dose-only effect, or another doubt; inactive = no such curve, though single readings can be large or run the other way; cell line not stated here;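 note: phosphodiesterase inhibitor Ro 20-1724 added with compounds to block cAMP breakdown; potency is the fitted concentration of half-maximal effect; nearly all actives have a fitted effect of over 60% in size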
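Cells stably selected in G418 were plated at 2000/well, grown 16-24 hr, then given compounds in DMSO with the PDE inhibitor […] (300 uM solution added) for 30 min at 37C; cAMP was read by HTRF.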
TSHR antag: human thyrotropin receptor antagonism. activity change, negative = inhibition, % at 11.5 µM. 330,000 compounds, 0.2% hits. TSHR-expressing cells, TSH-stimulated cAMP HTRF, 2 h; stronger effect = lower value. P16473;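 active = activity change below a set negative limit, meaning inhibition stronger than a set level, cut at about -70% in these data; inconclusive = activity change between two set negative limits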; note: % is set by controls: 0 for no effect and ±100 for the full control effect
Target sequence (P16473 whole entry, looked up): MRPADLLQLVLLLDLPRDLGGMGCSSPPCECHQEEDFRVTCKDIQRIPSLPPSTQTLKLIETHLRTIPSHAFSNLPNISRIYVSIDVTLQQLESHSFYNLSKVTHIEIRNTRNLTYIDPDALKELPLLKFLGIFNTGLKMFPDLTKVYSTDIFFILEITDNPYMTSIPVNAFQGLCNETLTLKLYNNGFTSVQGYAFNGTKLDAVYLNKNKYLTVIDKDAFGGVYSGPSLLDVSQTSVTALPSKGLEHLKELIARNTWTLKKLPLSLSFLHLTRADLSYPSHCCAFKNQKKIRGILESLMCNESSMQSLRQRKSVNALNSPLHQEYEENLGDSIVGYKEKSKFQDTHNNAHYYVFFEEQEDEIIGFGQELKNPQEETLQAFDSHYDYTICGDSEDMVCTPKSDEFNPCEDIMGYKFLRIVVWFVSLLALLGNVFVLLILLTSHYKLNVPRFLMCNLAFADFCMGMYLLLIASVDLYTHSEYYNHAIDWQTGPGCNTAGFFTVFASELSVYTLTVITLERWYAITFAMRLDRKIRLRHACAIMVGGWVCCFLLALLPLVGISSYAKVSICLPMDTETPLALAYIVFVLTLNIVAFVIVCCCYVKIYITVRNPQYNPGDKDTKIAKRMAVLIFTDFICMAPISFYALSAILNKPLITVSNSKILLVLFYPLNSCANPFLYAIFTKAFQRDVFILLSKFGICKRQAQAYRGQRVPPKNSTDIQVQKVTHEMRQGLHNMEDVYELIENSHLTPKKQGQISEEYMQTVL
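Freshly harvested TSHR cells receive pin-tooled compound, then EC80 TSH at 4nM final. After 2 hours at 37 deg C, antibody in lysis buffer and cAMP-d2 are added; 30 minutes at ambient temperature precede the HTRF read.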
uPA generation: cell surface uPA generation inhibition. cell surface uPA generation assay, qHTS. Potency, µM (highest dose often 38.3 µM), inactives show top-dose activity change, negative = inhibition, actives largely listed as inhibitors. 330,000 compounds, 0.31% hits; active = well fitted inhibition curve with a large enough effect; inconclusive = small, poorly fitted or top-dose-only effect; inactive = no such curve, though single readings can be large or run the other way; tested in mouse RAW 264.7 cells; note: potency is the fitted concentration of half-maximal effect; % is set by controls: 0 for no effect and ±100 for the full control effect; nearly all actives have a fitted effect of over 55% in size
CCT modulator: cytosolic chaperonin activity modulation; 360,000 compounds, 0.3% hits; purified chaperonin ATPase assay, HTRF ADP detection, 30 min; AID 651819; activity change, % (no concentration beside the values), hits read low; in the data active = activity change below about -30%; note: % is set by controls: 0 for no effect and ±100 for the full control effect
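TRiC (40 or 20 nM final, by batch activity) in 30 mM Tris pH 7.4, 100 mM KCl, 5 mM MgCl2, 1 mM DTT was treated with compound at 76 uM single dose, then 10 uM ATP, 30 min at 37 °C. ADP was read by HTRF Transcreener.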
MmCpn inh: blocks the Methanococcus maripaludis chaperonin Mm-Cpn. purified Mm-Cpn ATPase, ADP Transcreener TR-FRET. Potency, µM (top dose mostly 76.9 µM), for the others: at the highest dose activity, negative = inhibition, hits mostly inhibitors. 330,000 compounds, 0.031% hits; active = well fitted inhibition curve with a large enough effect; inconclusive = small, poorly fitted or top-dose-only effect; note: potency is the fitted concentration of half-maximal effect; % is set by controls: 0 for no effect and ±100 for the full control effect; nearly all actives have a fitted effect of over 80% in size
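ATP (10 uM final) was added to archaeal chaperonin (25 nM final) after 10 min exposure to test compound at 37°C; after 30 min further incubation, ADP was detected by competitive TR-FRET.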
gsp antag: antagonizes gsp, the McCune-Albright syndrome mutation; gsp-mutant cells, cAMP HTRF, 30 min; Potency, µM (doses to about 76.9 µM), for the others: top-dose activity change, negative = inhibition, usual class: inhibitors; 340,000 compounds, 0.4% hits; calls by dose curve; cell line not stated here;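 note: intracellular cAMP measured with PDE inhibitor Ro 20-1724 present during compound exposure; potency is the fitted concentration of half-maximal effect; % is set by controls: 0 for no effect and ±100 for the full control effect; nearly all actives have a fitted effect of over 65% in size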
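Cells in G418 medium, seeded 16-24 h, 37C; buffer exchange to DPBS + 1 mM CaCl2, 0.5 mM MgCl2, 0.05% BSA; cpds in DMSO + […] (300 uM stock), 30 min 37C; HTRF cAMP detection.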
* = called active by the depositor; ? = inconclusive; . = not tested or not shown; [ ] = another dose, or the depositor's remark. Hits are enriched below; roughly 1.2% of the tested compounds scored in any of these assays.

SMILES | gsp agonist | TSHR antag | uPA generation | CCT modulator | MmCpn inh | gsp antag
O=C(O)c1ccc(N=Cc2c(O)ccc3oc4c(c23)CCCC4)cc1 | 0% | 1 | 2% | 0 | 1% | -1%
Nc1c(C(=O)N2CCOCC2)sc2nc(N3CCOCC3)c3c(c12)CCCC3 | 11µM* | 0 | -5% | -1 | -8% | 4%
CC(C)c1ccc(-n2c(-c3ccccc3)c[n+]3c2CCc2ccccc2-3)cc1 | -6%[15.4 µM] | -36 | ? | 1 | -3% | .
COCCNCCOc1ccc(C)cc1[N+](=O)[O-] | -5% | 17 | 2% | -5 | 0% | 50µM*
CC1Cn2c(Cc3ccccc3)nnc2S1 (centres undefined) | . | . | . | 1 | . | .
COc1ccc(CNC(=O)C2CC(=O)N(c3ccc(OCC(=O)N4CCCCC4)cc3)C2)cc1 (centres undefined) | -1% | 16 | 13% | -4 | 2% | -5%
Cc1cccc(NC(=O)CN(C)S(=O)(=O)c2ccc(Br)cc2)n1 | 1% | -4 | 7% | 0 | -10% | 7%
COc1ccc(OC)c(C2C(C(=O)Nc3nc4ccccc4s3)=C(C)NC3=C2C(=O)CCC3)c1 (centres undefined) | -15% | -13 | 9% | 1 | 0% | 32µM*
COc1ccccc1CNC(=O)c1cc(C(C)C)nc2ccccc12 | -3% | -3 | 3% | 0 | -2% | -12%
O=S(=O)(c1ccc(OCC2CO2)cc1)c1ccc(OCC2CO2)cc1 (centres undefined) | -29% | 8 | 5.6µM* | -1 | 2% | -9%
COc1ccccc1CN(C)C(=O)c1cc(-c2cccs2)nc2ccccc12 | 17% | 30 | 1% | 2 | -3% | 40µM*
COc1ccc(NC(=O)C(NC(C)=O)C(=O)NCc2ccccc2OC)cc1 (centres undefined) | -4% | -6 | 5% | -2 | 5% | 2%
O=C(NCc1ccncc1)C(=O)Nc1nc(C23CC4CC(CC(C4)C2)C3)cs1 | -6% | -5 | -3% | 0 | 3% | 45µM*
CCCc1c(C(=O)OCC)sc(N)c1C#N | -10% | 23 | -10% | 0 | -13% | 7%
CCOC(=O)c1c(C)n(-c2ccc(C)cc2)c2ccc(OCC(O)CNCC3CCCO3)cc12 (centres undefined) | 1% | 14 | 10% | -1 | 0% | 18%
Cc1cc2cc(C)c(NCCNC(=O)c3ccccc3)nc2cc1C | -56% | 16 | -7% | -2 | -1% | -2%
CCOC(=O)N1CCN(CC(=O)Nc2sccc2C#N)CC1 | 0% | 0 | 11µM* | 1 | -4% | -7%
Cc1cccc(CCN2C(N(C)C)=NC[C@@H]2Cc2ccccc2)c1 | 29% | 4 | 10µM* | -1 | 0% | 14%
Cn1c(=O)cc(SCC(=O)N2CCCC2)c2ccc(Cl)cc21 | 11µM* | 5 | -6% | 0 | 0% | -19%
O=C(CSc1nc2ccc([N+](=O)[O-])cc2[nH]1)NC1CCCCC1 | 30% | -13 | . | -2 | 1% | 28µM*
COC(=O)c1ccc(NC(=O)Nc2ccc(F)c(Cl)c2)cc1 | 0% | ? | . | -5 | -1% | 35µM*
CCCc1cc(Nc2ccccc2C)n2ncnc2n1 | -1%[15.4 µM] | -3 | -10% | 0 | -2% | 3%
O=C(/C=C/c1ccco1)Nc1ccc2nc3n(c(=O)c2c1)CCCC3 | -25% | 3 | 2µM* | -3 | -2% | 4%
CCOc1ccc(-n2ccnc(SCC(=O)Nc3ccc(OC)cc3OC)c2=O)cc1 | -2% | 1 | -4% | -1 | -22% | -3%
Cc1ccc(-n2c(C)nc3c(cnn3-c3ccc(F)cc3)c2=O)cc1 | -7% | 2 | 1% | 1 | -2% | ?
SMILES | gsp agonist | TSHR antag | uPA generation | CCT modulator | MmCpn inh | gsp antag
O=C(c1ccc2c(c1)OCO2)N1CCC2(CC1)Oc1ccc(F)cc1C(=O)C21CC(c2cccnc2)=NO1 (centres undefined) | . | -6 | 7% | 1 | 2% | 35µM*
COc1ccc(C(=O)NNC(=O)C(=O)Nc2ccc(C)cc2)cc1 | -1%[15.4 µM] | 13 | 0% | -9 | 0% | 5%
C(=C\c1ccc2ccccc2n1)/c1ccccc1 | -6% | -35 | 5.6µM* | -1 | 1% | -10%
Cc1cc(O)c(C(C)C)cc1NC(=S)Nc1cc(C(C)C)c(O)cc1C | -1% | . | 9% | 2 | . | 28µM*
CN1CCN(CCC(=O)N2c3ccccc3Sc3ccc(Cl)cc32)CC1 | 8% | -30 | -1% | -6 | 0% | -2%
O=c1c2c(O)cc(O)cc2oc2c(O)ccc(O[C@H]3O[C@@H](CO)[C@H](O)[C@@H](O)[C@@H]3O)c12 | . | -16 | 4% | 0 | -1% | -4%
O=C(NCc1ccc(F)cc1)c1cccs1 | ? | 59 | 12% | -3 | 0% | 10%
Cc1cc(O)c(-c2cc(C(=O)Nc3cccnc3)[nH]n2)cc1C | -20% | 7 | -6% | 1 | 1% | -5%
Cc1ccsc1C(=O)NNC(=S)NC1CCCCC1 | -60% | 5 | -2% | 2 | -6% | -15%
CN(C)c1oc(-c2ccccc2Cl)nc1C#N | ? | 8 | -5% | -1 | -1% | -7%
CCOC1(/N=C(\C)NS(=O)(=O)c2ccc(Cl)cc2)C(C)=CC(=O)C=C1C | 11%[15.4 µM] | -8 | 2% | -71* | 1% | -44%
O=C(Nc1cccc(/C=C/c2ccccn2)c1)c1ccc(-n2cncn2)c([N+](=O)[O-])c1 | -2%[15.4 µM] | -21 | -10% | 5 | -1% | 40µM*
O=C(COC(=O)c1ccccc1O)NC(=O)c1ccc(OC(F)F)cc1 | 36% | -6 | -4% | -4 | 1% | 6%
CNc1nc(-c2ccc3c(c2)CCN3C(=O)c2cccc(F)c2)cs1 | ? | -3 | 7.1µM* | 0 | -9% | -25%
CN(C)S(=O)(=O)c1cccc(NC(=O)c2ccc(COc3ccccc3)cc2)c1 | 0% | -40 | -8% | 0 | -9% | 32µM*
N#CC1=C(N)Oc2c(ccc3cccnc23)C1c1ccccc1 (centres undefined) | 13% | -10 | 1.3µM* | -2 | 0% | 10%
COc1ccc(NC(=O)Nc2cccc(NC(C)=O)c2)c(OC)c1 | -1%[15.4 µM] | -16 | 3% | -43* | 1% | 4%
CCCNC(=O)C(Cc1ccc(F)cc1)NC(=O)c1ccc(C#N)cc1 (centres undefined) | -32% | 3 | 8% | -2 | 2% | 10%
COC(=O)Sc1nc(N2CCOCC2)c2c(c1C#N)CC(C)(C)OC2 | 14µM* | 6 | -2% | -3 | 0% | 15%
Cc1cc(NC(=O)CSc2ccc3nnc(-c4ccccn4)n3n2)no1 | 6.3µM* | 16 | 8% | 0 | -4% | 6%

Screening results (PubChem BioAssay)
